In assay [1] the test system is Wnt5a (protein binding on small-molecule microarray). Kind of assay: small molecules binding Wnt5a protein – biophysical, small-molecule microarray, 635/667 nm fluorescence, primary screen (AID 1142).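 Note: fluorescence read at 667 nm with signal to noise per printed feature.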 The settings on record: 635 nm fluorescence, higher = more signal.
Assay [2] in a line: ATP-based viability of Huh7 replicon cells – cell-based, CellTiter-Glo luminescence, basal, 48 h, cytotoxicity control for HCV replication inhibitor project, primary screen (AID 1143).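 Note: Huh7 hepatoma cells carrying a hepatitis C replication reporter with no stimulus; test concentration not given here.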 The note with it: higher = more signal, called active from +8 up or from −8 down. On the technique in general: In antiviral work, replicon cells carry a viral genome segment that copies itself.
Assay [3] can be described thus: Pseudomonas biofilm growth suppression – PAO1 strain, BacTiter-Glo luminescence, LB-PBS, primary screen (AID 1144). The note with it: P. aeruginosa PAO1 biofilm, 12 h, higher = more signal.
The nature of assay [4]: basal CRE-LacZ reporter activity in PC12 – cell-based, unstimulated, primary screen (AID 1145). The settings on record: no forskolin, luminescence, 4.5 h, higher = more signal, called active from +8 up or from −8 down.
Assay [5] is described as follows: forskolin-driven CRE-LacZ activity in PC12 – cell-based, CRE-LacZ reporter, forskolin-stimulated, primary screen (AID 1146).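 Note: PC12 cells with 6xCRE LacZ reporter stimulated by forskolin 10 µM; beta-galactosidase reporter signal reflecting CREB driven transcription.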 The note with it: luminescence, 4.5 h, higher = more signal, called active from +8 up or from −8 down.
Assay [6] deals with Streptavidin (Streptomyces avidinii) (UniProt P22629). Kind of assay: compounds binding control protein streptavidin – biophysical, small-molecule microarray, 635/667 nm fluorescence, artefact control for SMM compound annotation, primary screen (AID 1147).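 Note: signal reflects streptavidin binding to arrayed compounds as a control protein.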 The settings on record: higher = more signal.
Assay [7] can be described thus: probe aInhba binding on compound microarray – biochemical, small-molecule microarray, 635/667 nm fluorescence, primary screen (AID 1148).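 Note: score merges 667nm spot fluorescence with signal-to-noise for antibody binding to printed compounds.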 The note with it: higher = more signal.
Assay [8] concerns the target Torsin-1A (Homo sapiens) (UniProt O14656). Kind of assay: TOR1A wild-type binding on microarray – cell lysate, small-molecule microarray, lysate, 635/667 nm, primary screen (AID 1149). The note with it: COS7 hTOR1A-WT lysate, 635 nm fluorescence, higher = more signal.
Assay [9] shares this target. Kind of assay: torsin A mutant lysate binding on microarrays – cell lysate, small-molecule microarray, COS7 lysate, 635/667 nm fluorescence, primary screen (AID 1150).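 Note: score pools 667 nm emission and signal to noise measuring lysate protein binding.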 The settings on record: COS7 hTOR1A mutant lysate, 635 nm fluorescence, higher = more signal.
Assay [10] concerns Sonic hedgehog protein (Shh). Put plainly: Sonic hedgehog microarray binding compounds – biochemical, small-molecule microarray, 635/667 nm fluorescence, primary screen (AID 1151).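 Note: Shh protein binding to compounds spotted on small-molecule microarray slides; score combines spot fluorescence intensity with signal-to-noise across triplicate slides.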 The settings on record: 635 nm fluorescence, higher = more signal.
Assay [11] is described as follows: optical density shifts of acrAB sulA E. coli – strain DRC41, OD650, 48 h, E. coli filamentation inducer project, primary screen (AID 1152).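 Note: E. coli MC1000 strain DRC41 lacking acrAB efflux pump and sulA.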 The settings on record: higher = more signal, called active from +8 up or from −8 down.
A short description of assay [12]: probe aLefty1 binding on compound microarray – biochemical, small-molecule microarray, 635/667 nm fluorescence, primary screen (AID 1153).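 Note: score merges spot fluorescence with signal-to-noise ratio from the scanned slide images.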 The note with it: higher = more signal.
Assay [13] is described as follows: plasmodial surface anion channel blockers, osmotic lysis – cell-based, P. falciparum Indochina, OD700, 1 h, primary screen (AID 1154). The note with it: P. falciparum Indochina infected RBC osmotic lysis, higher = more signal, called active from +8 up or from −8 down.
Assay [14] can be described thus: plasmodial surface anion channel blockers, osmotic lysis – cell-based, P. falciparum Indochina, OD700, 2 h, primary screen (AID 1155).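 Note: lysis reports solute entry through the parasite surface anion channel PSAC.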 The note with it: P. falciparum Indochina infected erythrocytes, higher = more signal, called active from +8 up or from −8 down.
The nature of assay [15]: changes in parasitized red cell lysis, either direction – P. falciparum Indochina, OD700, 3 h, PSAC antagonist project, primary screen (AID 1156). The settings on record: P. falciparum-infected erythrocytes, osmotic lysis, higher = more signal, called active from +8 up or from −8 down.
A short description of assay [16]: plasmodial surface anion channel blockers, osmotic lysis – cell-based, P. falciparum Indochina, OD700, 18 h, primary screen (AID 1157). The settings on record: P. falciparum Indochina infected erythrocytes, osmotic lysis OD700, 18 h; higher = more signal, called active from +8 up or from −8 down.
Assay [17] can be described thus: S6 kinase pathway phospho-S6 level changes – cell-based, A549, cytoblot, luminescence, serum-stimulated, primary screen (AID 1158).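 Note: serum-stimulated A549 lung adenocarcinoma cells; signal is phosphorylated S6 detected by cytoblot immunostaining with HRP secondary.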 The settings on record: 5 h, higher = more signal.
In assay [18] the target is NADPH oxidase 2 (Homo sapiens) (UniProt P04839). Put plainly: compounds shifting NOX2 Amplex Red fluorescence – cell-based, HEK293-NOX2, PMA-stimulated, NOX inhibitor project, primary screen (AID 1159). Note: test concentration not given here. The settings on record: 45 min, higher = more signal, called active from +8 up or from −8 down.
Assay [19] concerns the target NADPH oxidase 4 (Homo sapiens) (UniProt Q9NPH5). Put plainly: compounds shifting NOX4 Amplex Red fluorescence – cell-based, HEK293-NOX4, tetracycline-induced, NOX inhibitor project, primary screen (AID 1160). The settings on record: HEK293-NOX4, Amplex Red H2O2 fluorescence, 45 min; higher = more signal, called active from +8 up or from −8 down.
In assay [20] the target is NADPH oxidase 5 (Homo sapiens) (UniProt Q96PH1). Kind of assay: compounds shifting NOX5 Amplex Red fluorescence – cell-based, HEK293-NOX5, NOX inhibitor project, primary screen (AID 1161). The note with it: HEK293-NOX5, ionomycin, 45 min, higher = more signal.

Here are results for 4 compounds from PubChem BioAssay.

Calls of active or inactive are those of the source. Unless noted, the rule behind the calls is not given here.

NADPH oxidase 5 (Homo sapiens), sequence (Q96PH1 whole entry, looked up): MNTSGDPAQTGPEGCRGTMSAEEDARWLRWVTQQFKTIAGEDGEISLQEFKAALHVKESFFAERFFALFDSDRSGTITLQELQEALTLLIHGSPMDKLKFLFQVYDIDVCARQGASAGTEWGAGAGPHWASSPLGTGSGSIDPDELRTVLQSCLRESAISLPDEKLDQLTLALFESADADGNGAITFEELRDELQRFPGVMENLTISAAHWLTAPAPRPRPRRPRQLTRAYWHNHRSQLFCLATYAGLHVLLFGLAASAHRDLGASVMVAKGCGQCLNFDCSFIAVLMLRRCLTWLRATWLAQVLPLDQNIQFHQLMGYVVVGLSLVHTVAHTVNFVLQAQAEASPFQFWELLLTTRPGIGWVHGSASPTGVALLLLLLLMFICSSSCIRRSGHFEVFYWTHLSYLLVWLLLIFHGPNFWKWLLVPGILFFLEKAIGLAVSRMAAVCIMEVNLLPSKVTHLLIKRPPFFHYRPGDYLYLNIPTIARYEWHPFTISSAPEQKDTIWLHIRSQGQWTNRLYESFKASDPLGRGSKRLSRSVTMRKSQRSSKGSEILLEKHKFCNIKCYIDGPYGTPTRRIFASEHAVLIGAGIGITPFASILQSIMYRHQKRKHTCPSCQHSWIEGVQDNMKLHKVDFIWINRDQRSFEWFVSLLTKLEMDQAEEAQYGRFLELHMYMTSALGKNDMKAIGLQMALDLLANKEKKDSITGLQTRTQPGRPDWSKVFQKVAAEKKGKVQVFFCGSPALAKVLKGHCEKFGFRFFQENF
NADPH oxidase 4 (Homo sapiens), sequence (Q9NPH5 whole entry, looked up): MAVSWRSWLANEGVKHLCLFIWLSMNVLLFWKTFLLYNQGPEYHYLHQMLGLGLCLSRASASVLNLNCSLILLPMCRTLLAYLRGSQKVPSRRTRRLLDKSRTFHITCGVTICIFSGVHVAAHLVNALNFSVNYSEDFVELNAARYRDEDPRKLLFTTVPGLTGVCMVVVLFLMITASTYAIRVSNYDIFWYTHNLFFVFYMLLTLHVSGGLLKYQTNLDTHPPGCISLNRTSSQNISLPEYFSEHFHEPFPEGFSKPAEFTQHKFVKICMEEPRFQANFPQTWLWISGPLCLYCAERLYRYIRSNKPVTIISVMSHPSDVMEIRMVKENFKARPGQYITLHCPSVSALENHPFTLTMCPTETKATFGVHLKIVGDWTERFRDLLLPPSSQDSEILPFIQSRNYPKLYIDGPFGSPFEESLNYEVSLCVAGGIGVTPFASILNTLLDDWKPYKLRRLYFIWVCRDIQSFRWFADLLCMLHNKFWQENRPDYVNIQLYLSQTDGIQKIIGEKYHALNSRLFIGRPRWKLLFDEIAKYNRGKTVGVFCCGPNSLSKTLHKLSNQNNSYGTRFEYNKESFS
Torsin-1A (Homo sapiens), sequence (O14656 whole entry, looked up): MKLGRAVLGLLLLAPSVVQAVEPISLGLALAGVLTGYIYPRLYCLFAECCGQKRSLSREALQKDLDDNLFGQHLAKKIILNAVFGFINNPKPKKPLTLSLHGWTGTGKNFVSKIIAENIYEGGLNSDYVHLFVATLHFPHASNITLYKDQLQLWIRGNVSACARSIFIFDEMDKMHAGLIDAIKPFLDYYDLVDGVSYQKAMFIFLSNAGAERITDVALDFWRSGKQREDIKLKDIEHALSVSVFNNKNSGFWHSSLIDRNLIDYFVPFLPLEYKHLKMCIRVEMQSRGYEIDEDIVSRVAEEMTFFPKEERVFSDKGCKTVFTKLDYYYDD
NADPH oxidase 2 (Homo sapiens), sequence (P04839 whole entry, looked up): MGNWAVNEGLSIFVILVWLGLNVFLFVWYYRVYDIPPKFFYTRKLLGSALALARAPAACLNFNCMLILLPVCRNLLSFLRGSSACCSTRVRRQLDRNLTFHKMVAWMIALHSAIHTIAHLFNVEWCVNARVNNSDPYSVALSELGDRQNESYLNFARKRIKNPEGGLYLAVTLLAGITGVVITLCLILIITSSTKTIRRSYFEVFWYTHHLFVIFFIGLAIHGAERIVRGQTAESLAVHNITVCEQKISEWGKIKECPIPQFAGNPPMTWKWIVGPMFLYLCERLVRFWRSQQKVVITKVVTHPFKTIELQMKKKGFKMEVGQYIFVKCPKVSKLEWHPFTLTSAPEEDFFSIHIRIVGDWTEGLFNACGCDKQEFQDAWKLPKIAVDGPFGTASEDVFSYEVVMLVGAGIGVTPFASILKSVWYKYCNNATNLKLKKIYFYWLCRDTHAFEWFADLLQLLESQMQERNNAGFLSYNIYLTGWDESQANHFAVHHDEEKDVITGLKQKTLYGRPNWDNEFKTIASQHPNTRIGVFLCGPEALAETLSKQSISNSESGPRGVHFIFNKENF
Streptavidin (Streptomyces avidinii), sequence (P22629 whole entry, looked up): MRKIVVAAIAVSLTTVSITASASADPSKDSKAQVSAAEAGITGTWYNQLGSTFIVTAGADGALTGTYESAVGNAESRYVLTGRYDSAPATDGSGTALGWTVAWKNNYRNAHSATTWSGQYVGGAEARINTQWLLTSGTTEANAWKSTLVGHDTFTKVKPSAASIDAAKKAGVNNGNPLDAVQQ

Take `COCCOC(=O)N1C(=O)[C@@]2(c3cc(C#CC4(O)CCCCCC4)ccc31)[C@H](C(=O)NC[C@H](O)c1ccccc1)[C@H]1C(=O)O[C@H](c3ccccc3)[C@H](c3ccccc3)N1[C@@H]2c1ccc(OCCO)cc1`: the composite z-score is -0.0894 in assay [1]; -0.0815 in [6]; 0.217 in assay [7]; 0.0969 with Torsin-1A (Homo sapiens) [8]; 0.124 with Torsin-1A (Homo sapiens) [9]; 1.72 in [10]. In [12], the composite z-score was -0.007. The z-score in assay [2] was -3.38 (inactive); in assay [3], -0.401 (inactive); in assay [4] it was -0.285 (inactive); in [5], 0.0759 (inactive); in assay [11] it was 1.07 (inactive); in [13], 3.85 (inactive). Further, the z-score in assay [14] is 1.58 (inactive); in [15], -1.29 (inactive); in [16], 1.03 (inactive); in [17], 0.0102; in [18], 1.55 (inactive); in assay [19] it was 1.01 (inactive). Besides, the z-score in assay [20] is 0.979.

For `COc1ccc([Si](C)(C)[C@@H]2[C@@H](CCO)O[C@]3(C(=O)N(Cc4ccccc4)c4ccc(N5C(=O)COc6ccccc65)cc43)[C@H]2C)cc1`, the composite z-score was 0.0063 in assay [1]; 0.104 in assay [6]; -0.0832 in [7]; -0.0843 with Torsin-1A (Homo sapiens) [8]; -0.309 in the assay with Torsin-1A (Homo sapiens) [9]; 0.693 in [10]. This compound also gave a composite z-score in assay [12] of -0.435. Further, the z-score is -6.38 (inactive) in [2]; -0.617 (inactive) in assay [3]; -0.636 (inactive) in assay [4]; 0.0638 (inactive) in assay [5]; 2.1 (inactive) in assay [11]; 3.28 (inactive) in assay [13]. The z-score in [14] is 2.11 (inactive); in assay [15], 0.364 (inactive); in [16], 1.78 (inactive); in assay [17], 0.631; in assay [18], 0.883 (inactive); in assay [19], 1.33 (inactive). In addition, in assay [20], the z-score is 1.42.

On to `C[C@H]1NC(=O)C([C@@H](C)OCc2ccccc2)NC(=O)[C@@]23C(=O)N[C@@H](Cc4ccccc4)C2[C@H](C)[C@@]2(C)O[C@H]2C3/C=C/CC/C=C/CNC1=O` (stereo not given in full), for which the composite z-score in [1] is -0.108; in assay [6], -0.0311; in assay [7] it was -0.122; in the assay with Torsin-1A (Homo sapiens) [8], -0.0252; in the assay with Torsin-1A (Homo sapiens) [9], 0.212; in assay [10] it was 0.778. The composite z-score in [12] is -0.0094. The z-score in assay [2] was -1.24 (inactive); in assay [3], 1.27 (inactive); in assay [4], 4.21 (inactive); in [5], -1.16 (inactive); in assay [11], 1.85 (inactive); in assay [13] it was 1.79 (inactive). Also, the z-score in assay [14] was 0.76 (inactive); in [15], 0.89 (inactive); in [16], 0.107 (inactive); in assay [17], 0.888; in assay [18], 1.24 (inactive); in [19], -0.179 (inactive). Moreover, the z-score in assay [20] was found to be 0.815.

For the compound `[N-]=[N+]=Nc1ccccc1[C@@H]1OC(c2ccc(OCCCO)cc2)=N[C@]1(CCS(=O)(=O)c1ccccc1)C(=O)NCc1ccccc1`, the composite z-score in assay [1] was found to be 0.554; in [6], 1.3; in [7], 0.293; with Torsin-1A (Homo sapiens) [8], 1.53; with Torsin-1A (Homo sapiens) [9] it was 1.29; in assay [10] it was 0.565. In addition, in assay [12], the composite z-score is 1.01. The z-score in [2] is -1.97 (inactive); in assay [3], 0.156 (inactive); in assay [4], -0.744 (inactive); in assay [5] it was -0.653 (inactive); in assay [11], 0.871 (inactive); in assay [13], 28 (active). In addition, the z-score in [14] is 23.5 (active); in assay [15], 1.29 (inactive); in assay [16], 4.33 (inactive); in assay [17] it was -0.309; in assay [18], -1.86 (inactive); in [19], 0.642 (inactive). Further, the z-score in [20] came to 1.15.
